The text below walks through data of PubChem BioAssay (NCATS).

The nature of assay [1]: qHTS Assay for Lipid Storage Modulators (AID 1519; calls by dose curve; on activity change, negative = inhibition: on the % scale 0 is the no-effect control and ±100 the full control effect). As to conditions: Drosophila S3 cells, BODIPY lipid droplet/cell ratio, laser cytometry, cells loaded with oleic acid. In outline: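 Cells seeded at 5,000 per well were treated with compounds over a concentration series and loaded with oleic acid (400 uM, as added). Lipid droplet fluorescence (488 nm excitation, 500-530 nm channel) was read by laser-scanning cytometry and normalized to 20 uM Triacsin C.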

Assay [2] in a line: Cell Viability - LYMP2-012 (AID 982).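 Further: cellular ATP by luciferase luminescence where a drop means cytotoxicity; cells exposed to compound for one day before reading; 0% = DMSO only and full loss = 92 µM tetraoctylammonium bromide; nearly all actives have a fitted effect of over 55% in size.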 The settings on record: LYMP2-012 lymphoblastoid cell viability qHTS; series mostly up to 92.2 µM. For orientation: qHTS replaces the single test concentration by a dilution series.
Assay [3] is described as follows: Cell Viability - LYMP2-014 (AID 983).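 Further: plate controls were DMSO only for no effect and 92 µM tetraoctylammonium bromide for full effect; nearly all actives have a fitted effect of over 50% in size.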 As to conditions: LYMP2-014 lymphoblastoid cells, viability qHTS; series mostly up to 92.2 µM. The gist of the method:
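Decrease in intracellular ATP after 24 hr treatment at 37 C, measured by luciferase luminescence, indicated cytotoxicity. Concentration-response data were fitted with the standard Hill equation to give AC50.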

The nature of assay [4]: Cell Viability - LYMP2-016 (AID 984).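 Further: cells exposed to compound for 24 hours at 37 °C; on the % scale 0 is the no-effect control and ±100 the full control effect; nearly all actives have a fitted effect of over 55% in size.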 As to conditions: LYMP2-016 lymphoblastoid cell viability, qHTS; series mostly up to 92.2 µM. In outline:
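Cytotoxicity was scored by luminescent ATP content (CellTiter-Glo) after 24 h compound exposure at 37 C of a human lymphoblastoid line at 2500 cells/well. Concentration-response data were fitted to the Hill equation for AC50.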

Assay [5] in a line: Cell Viability - LYMP2-018 (AID 985).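 Further: compound exposure lasted 24 hr at 37 °C; plate controls were DMSO only for no effect and tetraoctylammonium bromide at 92 µM for full effect; nearly all actives have a fitted effect of over 50% in size.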 The settings on record: LYMP2-018 lymphoblastoid cells, viability (qHTS); series mostly up to 92.2 µM. The gist of the method:
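Acute cytotoxicity is scored as a concentration-dependent drop in intracellular ATP after 24 hr exposure of the lymphoblastoid line in complete culture medium, measured by luciferase luminescence. Potency is expressed as AC50 from Hill modelling.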

A short description of assay [6]: Cell Viability - LYMP2-020 (AID 986).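 Further: plate controls were DMSO only for no effect and tetraoctylammonium bromide at 92 µM for full effect; nearly all actives have a fitted effect of over 55% in size.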 The settings on record: series mostly up to 92.2 µM. The gist of the method:
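Acute cytotoxicity in a human lymphoblastoid line is scored as a concentration-dependent fall in cellular ATP after 24 hr at 37 C in complete medium. The positive control is tetraoctylammonium bromide, and potency is given as Hill-fit AC50.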

A short description of assay [7]: Cell Viability - LYMP2-022 (AID 987).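 Further: 0% = DMSO alone and full effect = tetraoctylammonium bromide at 92 µM; nearly all actives have a fitted effect of over 55% in size.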 The settings on record: LYMP2-022 lymphoblastoid cell viability; series mostly up to 92.2 µM. In outline: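 Acute toxicity in a human lymphoblastoid line is scored as decreased intracellular ATP after 24 hr compound treatment at 37 C. ATP is measured by CellTiter-Glo luminescence; curves are fitted with the Hill equation to give AC50.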

Assay [8] in a line: Cell Viability - LYMP2-024 (AID 988).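 Further: plate controls were DMSO only for no effect and 92 µM tetraoctylammonium bromide for full effect; nearly all actives have a fitted effect of over 60% in size.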 As to conditions: LYMP2-024 lymphoblastoid cell viability; series mostly up to 92.2 µM. The gist of the method: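 Acute toxicity is measured as concentration-dependent loss of intracellular ATP in a human lymphoblastoid line treated 24 hours at 37 C. Luciferase luminescence quantifies ATP; AC50 values come from standard Hill-equation modelling.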

The nature of assay [9]: Cell Viability - LYMP2-026 (AID 989). Further: on the % scale 0 is the no-effect control and ±100 the full control effect; nearly all actives have a fitted effect of over 50% in size. As to conditions: LYMP2-026 lymphoblastoid cell viability, qHTS; series mostly up to 92.2 µM. The gist of the method: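 Concentration-dependent loss of intracellular ATP in human lymphoblastoid cells after 24 hr at 37 C, quantified by luciferase luminescence. AC50 derived from standard Hill equation.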
Assay [10] in a line: Cell Viability - LYMP1-002 - Assay at 24 hr (AID 993). Further: on the % scale 0 is the no-effect control and ±100 the full control effect. As to conditions: LYMP1-002 lymphoblastoid cells viability; series mostly up to 92.2 µM. The gist of the method:
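qHTS, LYMP1-002 lymphoblastoid, 24 h cpd, 37 C, CellTiter-Glo ATP luminescence; AC50 via Hill eq.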

The target of assay [11] is Alpha-galactosidase A (Homo sapiens) (UniProt P06280). In words: Counterscreen for Glucocerebrosidase Inhibitors: qHTS Assay for Human alpha-Galactosidase at pH 4.5 (AID 992). Further: 0% is about no effect. As to conditions: purified enzyme, fluorogenic substrate; series mostly up to 76.9 µM. The gist of the method:
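Enzyme at 2 nM final was combined with compound (0.7 nM to 77 uM) and 80 uM 4-methylumbelliferyl alpha-D-galactopyranoside in 50 mM citric acid, 0.005% Tween-20, pH 4.5. After 20 min at room temperature, fluorescence was read (Ex 365/Em 440 nm); AC50 came from Hill fits.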

Assay [12] has as its target alpha-glucosidase (Oryza sativa, rice) (UniProt Q653V4). In words: Counterscreen for Glucocerebrosidase Inhibitors: qHTS Assay for Rice alpha-Glucosidase at pH 5.0 (AID 997).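 Further: 0% = full activity with enzyme and -100% = basal without enzyme.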 The settings on record: rice alpha-glucosidase enzyme activity; series mostly up to 76.9 µM. In outline:
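Rice alpha-glucosidase (4 nM final) with 400 uM 4-methylumbelliferyl-alpha-D-glucopyranoside in citrate buffer pH 5.0, 20 min at room temperature, stopped at pH 10; fluorescence 365/440 nm, compounds 0.7 nM–77 uM, AC50 from Hill fits.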

Assay [13] has as its target DNA repair nuclease/redox regulator APEX1 (Homo sapiens) (UniProt P27695). Kind of assay: qHTS Validation Assay for Inhibitors of the Human Apurinic/apyrimidinic Endonuclease 1 (APE1) (AID 1705;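 further: TAMRA fluorescence gain over two minutes as APE1 cuts a quenched THF abasic duplex; on the % scale 0 is the no-effect control and ±100 the full control effect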). As to conditions: purified APE1 endonuclease activity, fluorescence, titration; series mostly up to 57.1 µM. The gist of the method: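 Activity read as rising fluorescence (598 nm emission, 525 nm excitation) from incision of a TAMRA/BHQ-2 duplex carrying a THF abasic site (50 nM). Compound and enzyme sat 15 min at RT before substrate start; signal change between first and third 60-s reads.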

Assay [14] can be described thus: Counterscreen for APE1 Inhibitors: Fluorescent Dye Displacement Validation Assay (AID 1707).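 Further: plate controls were ThO with dsDNA and no compound for no effect and ThO without dsDNA for full effect.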 The settings on record: fluorescent dye displacement from DNA; series mostly up to 57.1 µM. In outline:
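Thiazole Orange displacement from dsDNA: 250 nM ThO with 50 nM TAMRA-labelled abasic-site (tetrahydrofuran) duplex in 50 mM Tris-HCl pH7.5, 50mM NaCl, 2 mM MgCl2, 0.01% Tween-20. Loss of endpoint fluorescence (ex 480 nm, em 540 nm) flags DNA binders.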

Assay [15] concerns the target Endonuclease 4 (Escherichia coli (strain K12)) (UniProt P0A6C1). In words: Counterscreen for APE1 Inhibitors: qHTS Validation Assay for Inhibitors of Endonuclease IV (AID 1708). Further: on the % scale 0 is the no-effect control and ±100 the full control effect. The settings on record: E. coli endonuclease IV, DNA cleavage fluorescence; series mostly up to 57.1 µM. In outline:
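Cleavage of a quenched abasic-site DNA duplex (50 nM, 5'-TAMRA, 3'-BHQ-2) by 2 nM enzyme is followed as fluorescence increase. Compounds are preincubated with enzyme 15 min at room temperature before substrate addition.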
A general note: A counterscreen serves to expose hits that act by an unwanted route or on another target.

Assay [16] is described as follows: qHTS for differential inhibitors of proliferation of Plasmodium falciparum line 7G8 (AID 1815).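 Further: parasite growth measured after three days of incubation; plate controls were vehicle wells for no effect and reference inhibitor wells for full effect.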 The settings on record: Plasmodium falciparum 7G8 proliferation inhibition; series mostly up to 28.7 µM.
Assay [17] can be described thus: qHTS for differential inhibitors of proliferation of Plasmodium falciparum line GB4 (AID 1816).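 Further: parasite growth measured after 72 h incubation; 0% = vehicle DMSO and -100% = reference inhibitor.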 The settings on record: Potency: Plasmodium falciparum GB4 proliferation inhibition; series mostly up to 28.7 µM.
Assay [18] can be described thus: qHTS for differential inhibitors of proliferation of Plasmodium falciparum line 3D7 (AID 1876).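 Further: parasite growth measured after three days of culture; 0% = vehicle wells and -100% = reference inhibitor wells.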 The settings on record: P. falciparum 3D7 proliferation inhibition; series mostly up to 28.7 µM.
Assay [19] is described as follows: qHTS for differential inhibitors of proliferation of Plasmodium falciparum line D10 (AID 1877).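 Further: parasites grown with compound for 72 h before DNA staining; plate controls were vehicle wells for no effect and reference inhibitor wells for full effect.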 As to conditions: series mostly up to 28.7 µM.
The mark [20] stands for this setting: measured here: cell count channel max response.
Setting [21] is: measured here: lipid channel max response.

Molecules are shown by their SMILES. “And” between values parts separate entries of the source, which are not always exact repeats. Equal entries are not always repeated. Records with an inconclusive call do not appear. The source made the active and inactive calls. Unless noted, the call rests on the fitted dose curve; in most records, active means well fitted curve in the direction sought with a large enough effect; inconclusive means small, poorly fitted or top-dose-only effect, or another doubt; inactive means no such curve, though single readings can be large; an effect the other way counts as inactive or inconclusive.

DNA repair nuclease/redox regulator APEX1 (Homo sapiens), sequence (P27695 whole entry, looked up): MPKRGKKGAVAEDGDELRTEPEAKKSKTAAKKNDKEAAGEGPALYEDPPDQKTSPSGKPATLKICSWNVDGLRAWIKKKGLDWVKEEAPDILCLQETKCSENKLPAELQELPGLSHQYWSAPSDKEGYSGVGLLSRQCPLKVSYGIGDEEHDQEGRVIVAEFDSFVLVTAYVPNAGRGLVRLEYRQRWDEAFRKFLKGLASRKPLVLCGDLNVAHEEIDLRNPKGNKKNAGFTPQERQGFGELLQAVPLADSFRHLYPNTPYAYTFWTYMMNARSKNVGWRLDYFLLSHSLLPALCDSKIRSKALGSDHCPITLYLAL
Alpha-galactosidase A (Homo sapiens), sequence (P06280 whole entry, looked up): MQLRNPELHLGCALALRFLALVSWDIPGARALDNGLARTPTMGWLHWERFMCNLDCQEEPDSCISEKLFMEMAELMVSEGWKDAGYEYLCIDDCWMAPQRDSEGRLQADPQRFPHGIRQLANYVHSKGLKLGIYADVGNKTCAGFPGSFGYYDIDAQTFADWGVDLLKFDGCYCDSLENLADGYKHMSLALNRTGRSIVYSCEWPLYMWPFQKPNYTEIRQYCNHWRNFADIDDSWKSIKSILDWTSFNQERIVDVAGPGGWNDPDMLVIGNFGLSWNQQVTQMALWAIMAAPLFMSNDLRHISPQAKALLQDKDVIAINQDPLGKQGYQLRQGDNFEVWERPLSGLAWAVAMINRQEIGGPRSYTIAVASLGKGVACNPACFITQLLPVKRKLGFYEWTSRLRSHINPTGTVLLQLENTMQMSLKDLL

In the case of `CCn1cc(C(=O)O)c(=O)c2cc(F)c(N3CCNCC3)cc21`, the activity change, negative = inhibition in assay [1] (at 25.7 µM (top of the series)) was 0.231% (inactive); in [1] (at 57.5 µM (top of the series)) it was 8.94% (inactive). The max response was -2.5% and 14.7% in assay [1] (setting [20]); -2.45% and 30% in [1] (setting [21]).
Regarding `OC(Cn1cncn1)(Cn1cncn1)c1ccc(F)cc1F`, the activity change, negative = inhibition in [1] (at 57.5 µM (top of the series)) was 11.9% (inactive). The max response turned out to be 12.6% in assay [1] (setting [20]) and 26.4% in assay [1] (setting [21]).
Consider `CCc1cc(C(N)=S)ccn1`, for which the Potency entry in [2], in assay [3], in assay [4], in assay [5], in assay [6] and in assay [7] was “inactive” in each case. For the same molecule, the Potency entry in assay [8], in assay [9] and in assay [10] was “inactive” each time. Further, the activity change, negative = inhibition was -2.71% (inactive) in assay [1] (at 25.7 µM (top of the series)) and 6.15% (inactive) in assay [1] (at 57.5 µM (top of the series)). Besides, the max response in assay [1] (setting [20]) is -9.37% and 8.92%; in assay [1] (setting [21]), -12.5% and 21.6%.
Consider `NNC(=O)c1ccncc1`, for which the Potency entry in assay [2], in assay [3], in assay [4], in [5], in assay [6] and in assay [7] was “inactive” in each case. For the same molecule, the Potency entry in assay [8], in [9] and in assay [10] was “inactive” each time. For the same molecule, the activity change, negative = inhibition in [1] (at 25.7 µM (top of the series)) was -0.316% (inactive). The figures for the max response in [1] (setting [20]) and in assay [1] (setting [21]) were -8.98% and -8.54%, respectively.
`Cc1cccc(Nc2ccncc2S(=O)(=O)NC(=O)NC(C)C)c1`: the activity change, negative = inhibition was -1.07% (inactive) in [1] (at 25.7 µM (top of the series)) and 6.92% (inactive) in [1] (at 57.5 µM (top of the series)). The max response was -3.68% and 16.7% in [1] (setting [20]); -4.97% and 28.2% in assay [1] (setting [21]).
Take `NC(=O)c1cccc(N)c1`: the molecule was called inactive in assay [11], in [12], in [13], in [14] and in assay [15]. Moreover, the activity change, negative = inhibition in assay [1] (at 57.5 µM (top of the series)) was 7.95% (inactive). The max response in assay [1] (setting [20]) stood at 35.3%; in assay [1] (setting [21]), 59.1%. For the same molecule, the Potency result in assay [16], in assay [17], in assay [18] and in [19] was “inactive” each time.
